Gal4-VP16 FLuc: VP16 counterscreen qHTS for inhibitors of ROR gamma transcriptional activity | Drosophila S2 Gal4-VP16 UAS-luciferase, luminescence, 20 h | Potency, µM (titrated, usually from 53.6 µM), for the others: top-dose activity, negative = inhibition, most hits filed as inhibitors | 3.5% of 310,000 active;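 further: Gal4-VP16 expression switched on by copper sulfate through the metallothionein promoter; nearly all actives have a fitted effect of over 50% in size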
Luc counter: Counterscreen for Luciferase (Kinase-Glo TM) Inhibition | Luciferin 4-monooxygenase (Photuris pensylvanica), Q27757 | Kinase-Glo luciferase, ATP luminescence, 8 min | Potency, µM (series often up to 38.3 µM), for the others: at the top dose activity change, negative = inhibition, usual class: inhibitors | 0.28% of 200,000 active; further: nearly all actives have a fitted effect of over 60% in size
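Substrate mix (final 50 mM imidazole pH 7.2, 50 mM KCl, 7 mM MgCl2, 10 uM ATP, 0.01% Tween 20, 0.05% BSA) plus pin-tool compound, then Kinase-Glo detection mix; 8 min ambient, luminescence read.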
RORgamma inh: qHTS for inhibitors of ROR gamma transcriptional activity. Nuclear receptor ROR-gamma (Mus musculus), P51450. Drosophila S2 Gal4-RORgamma UAS-luciferase reporter, 20 h. Potency, µM (series often up to 53.6 µM), for inactives: at the highest dose activity change, negative = inhibition, hits mostly inhibitors. 5.4% of 310,000 active; further: nearly all actives have a fitted effect of over 60% in size
Target sequence (P51450 whole entry, looked up, the tested form may be a part): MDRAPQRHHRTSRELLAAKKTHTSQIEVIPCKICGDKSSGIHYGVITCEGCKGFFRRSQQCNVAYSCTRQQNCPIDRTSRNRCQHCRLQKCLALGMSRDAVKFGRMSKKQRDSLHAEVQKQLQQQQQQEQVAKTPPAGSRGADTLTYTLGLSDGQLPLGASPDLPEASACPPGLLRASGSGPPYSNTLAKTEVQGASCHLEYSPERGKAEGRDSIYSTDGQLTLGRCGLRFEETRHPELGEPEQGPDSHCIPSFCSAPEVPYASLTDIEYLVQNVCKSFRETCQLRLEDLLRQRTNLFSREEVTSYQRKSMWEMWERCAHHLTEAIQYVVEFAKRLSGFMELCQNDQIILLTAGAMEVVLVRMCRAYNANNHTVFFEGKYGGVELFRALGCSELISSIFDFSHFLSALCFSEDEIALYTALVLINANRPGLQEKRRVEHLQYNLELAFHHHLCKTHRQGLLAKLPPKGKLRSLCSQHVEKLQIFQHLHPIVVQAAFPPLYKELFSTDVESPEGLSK
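Using a luciferase readout, inhibitors were identified by reduced reporter activity in Drosophila cells coexpressing a copper-inducible Gal4–ROR gamma fusion and UAS-driven Photinus luciferase, incubated 20 hr after 700 uM copper sulfate.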
Starred values were filed as active, the others as inactive; ? = inconclusive; . = not tested or not shown; [ ] = dose if it differs, or a comment. This is a sample that favours compounds with a hit; in the whole collection about 6.4% have one here. The call rests on the fitted dose curve; in most records, active means well fitted curve in the direction sought with a large enough effect; inconclusive means small, poorly fitted or top-dose-only effect, or another doubt; inactive means no such curve, though single readings can be large; an effect the other way counts as inactive or inconclusive. On the % scale 0 is the no-effect control and ±100 the full control effect; potency means the concentration at half of the fitted maximal effect.

SMILES	Gal4-VP16 FLuc	Luc counter	RORgamma inh
Cc1occc1C(=O)O/N=C(\N)c1ccc(Cl)cc1	-11%	.	16%
NNC(=O)CSc1c(-c2ccccc2)c2cc(Cl)ccc2[nH]c1=O	5%	.	-3%
O=C(NC1=NCCS1)c1cc(-c2ccc(-c3ccccc3)cc2)nc2ccccc12	5µM*	-4%	3.5µM*
Cc1c(Cl)cccc1NC(=S)N(CCN(C)C)C(C)c1ccco1 (stereo not drawn)	-30%	.	?
CCOc1ccccc1NC(=O)CN1CCN(Cc2ccccc2)CC1	0%	.	-4%
Cc1cc(C)n(-c2nc3ccccc3nc2N2CCCC2)n1	-1%	-3%	-17%
Cc1ccc(-n2c(=S)[nH]c3nc4c(cc3c2=O)COC(C)(C)C4)cc1	?	0%	3.5µM*
Cc1cccc(NC(=S)N2CCN(c3ccc(F)cc3)CC2)c1	?	-1%	8.9µM*
S=C(Nc1cc(Cl)cc(Cl)c1)N1CCCC1	?	.	5µM*
O=C(Cn1c(=S)[nH]c2ccccc21)c1ccccc1	?	2%	10µM*
Cc1ccc(C(=O)Nc2ccc(Cl)cn2)cc1	?	3%	-22%
COc1ccc(NC(=O)CN2CCN(CC(=O)Nc3ccc(F)cc3)CC2)c(OC)c1	-4%	.	5%
N/N=C/C(=N\Nc1ccc(Cl)cc1)C(=O)c1ccncc1	3%	.	?
CC(=O)Nc1ccc(-c2cc(NC(C)=O)n(-c3ccccc3)n2)cc1	-1%	.	6%
O=C(NNC(=S)Nc1ccc(Cl)c(Cl)c1)c1ccccn1	-12%	-1%	?
N#CCCN(C(=O)CCl)c1cccc(Cl)c1	-27%	-1%	13µM*
CCOC(=O)C1=C(CC)OC(N)=C(C#N)C1c1ccc(OC)c(OC)c1OC (stereo not drawn)	-9%	.	-1%
ClC1(Cl)CC1Cn1c(C2CC2)nc2ccccc21 (stereo not drawn)	7%	-1%	14%
COc1ccc(NC(=S)N2CCCCCC2)cc1OC	12%	2%	-20%
O=C(Nc1nnc(-c2ccco2)o1)c1ccc(N2C(=O)CCC2=O)cc1	?	3%	11µM*
COC(=O)C(C(C)C)N1CC(=O)c2ccccc2S1(=O)=O (stereo not drawn)	-10%	.	-17%
COC(=O)c1cc(Sc2cccc(Cl)c2Cl)ccn1	11µM*	1%	?
COCCN(CC1CCCN(C2Cc3ccccc3C2)C1)C(=O)CSC (stereo not drawn)	0%	.	4%
Cc1ccc(N(CC(=O)NC2CCCCC2)C(=O)CNC(=O)c2ccco2)cc1C	2%	.	11%
CNC(=S)N/N=C/c1ccc(-c2ccc(Cl)c([N+](=O)[O-])c2)o1	3.5µM*	-11%	4.5µM*
SMILES	Gal4-VP16 FLuc	Luc counter	RORgamma inh
CC(=O)c1ccc(NC(=S)Nc2cccc(S(=O)(=O)Nc3c(C)n(C)n(-c4ccccc4)c3=O)c2)cc1	14%	0%	11%
CC1C(=O)N2CCCc3cc(S(=O)(=O)N(C)CCC#N)cc1c32 (stereo not drawn)	-11%	.	-27%
COCCN=C1NN=C(c2cc(C)n(CC3CCCO3)c2C)CS1 (stereo not drawn)	6%	-6%	-15%
COC(=O)[C@H](CC(C)C)NC(=O)c1ccc(NC[C@@H](N)CS)cc1-c1cccc2ccccc12	-26%	.	-8%
Cc1cccc(/C(N)=N/OC(=O)CCCc2ccccc2)c1	4%	.	?
COCCCNC(=S)N1CCN(c2nc3ccccc3s2)CC1	18%	5%	?
C=CCn1c(=O)c(C(=O)Nc2ccccc2S(N)(=O)=O)c(O)c2ccccc21	4%	-1%	1%
COc1ccc(N2CSC3=C(C#N)C(c4cc(OC)c(OC)cc4OC)CC(=O)N3C2)c(OC)c1 (stereo not drawn)	4%	-2%	13µM*
COc1ccc(OC)c(C2CC(c3ccccc3)=NN2C(=S)Nc2ccccc2)c1 (stereo not drawn)	-4%	.	-42%
CC(C)[N+]1=C2C=CC=CC=C2SC12C([N+](=O)[O-])=CC(=[N+]([O-])[O-])C=C2[N+](=O)[O-] (stereo not drawn)	1%	.	3%
CCN(CC)c1ccc(/C=N/NC(=O)Cc2ccc(OC)c(OC)c2)cc1	11%	.	17%
Cc1ccccc1-c1nn[nH]n1	2%	8%	19%
CCOc1ccc(-c2cc(C(=O)O)c3ccccc3n2)cc1	10µM*	-20%	7.9µM*
O=C(NNC1=Nc2cccc3cccc1c23)c1ccc(Br)cc1	2µM*	-2%	0.71µM*
Cc1nonc1NC(=O)CSc1nc2ccccc2o1	?	.	8.9µM*
COc1ccccc1Nc1nc(-c2sc(NC(=O)c3ccc([N+](=O)[O-])cc3)nc2C)cs1	-30%	-4%	4µM*
COc1cccc(S(=O)(=O)Nc2ccc(C(=O)N3CCCCCC3)cc2)c1	8.9µM*	.	8.9µM*
COc1ccc(OC)c(NC(=O)C2CC(/C=C/c3ccccc3)=NO2)c1 (stereo not drawn)	6%	.	24%
Cc1ccnc2nc(C(=O)OCC(=O)c3c[nH]c4ccccc34)nn12	-10%	.	23%
CCn1c(CCNC(=O)c2ccccc2Cl)n[nH]c1=S	-5%	-4%	?
COc1ccc(OCCCn2cc(/C=C3/C(=N)N4C=C(C)SC4=NC3=O)c3ccccc32)cc1	1.6µM*	-1%	0.79µM*
CC(=O)Nc1ccc(NC2=C(Cl)C(=O)c3ccccc3C2=O)cc1	-8%	?	?
CC(=O)Nc1ccc(S(=O)(=O)Nc2cccc(C(=O)Nc3ccccc3C(=O)O)c2)cc1	5%	.	0%
COc1ccc(C(c2c(C)n(C)n(-c3ccccc3)c2=O)c2c(C)n(C)n(-c3ccccc3)c2=O)c(OC)c1OC	-1%	.	?
CNC(=O)c1cc(S(=O)(=O)NCc2ccncc2)ccc1OC	?	.	-5%
SMILES	Gal4-VP16 FLuc	Luc counter	RORgamma inh
CC(=O)Nc1ccccc1/C=C/c1ccc2c(C)cc(C)c(O)c2n1	7.9µM*	0%	7.9µM*
COc1cccc(NS(=O)(=O)c2ccc(Br)s2)c1	4.5µM*	-1%	3.5µM*
Cc1ccc2nc(C)cc(C(=O)Nc3nccs3)c2c1	-6%	-1%	-40%
COc1ccc(S(=O)(=O)N(C)C)cc1NC(=O)CCNC(=O)c1ccccc1OC	0%	.	-1%
O=C(Cc1csc(Nc2nc(=S)[nH]c3ccccc23)n1)N1CCN(c2cccc(C(F)(F)F)c2)CC1	7.1µM*	-2%	0.63µM*
CCSc1nc2ccccc2n1C(=O)c1ccc(S(=O)(=O)N2CCCCCC2)cc1	-10%	1%	2%
O=c1[nH]cnc2c1N=C(c1cccc([N+](=O)[O-])c1)CC(c1ccccc1)N2 (stereo not drawn)	2%[10 µM]	-2%	?
Cc1cc(N2C(=O)C(O)=C(C(=O)c3ccc(C)o3)C2c2ccc([N+](=O)[O-])cc2)no1 (stereo not drawn)	-1%	.	1%
COc1ccc(NC(=S)N(Cc2ccc(N(C)C)cc2)Cc2ccco2)cc1	20µM*	-5%	13µM*
CSc1ccccc1N=CC1=C(O)CC(C)(C)CC1=O	10%	3%	0%
N=C(N)N1CCN(Cc2ccccc2)CC1	-1%	.	6%
O=C(NCCc1ccccc1)C(=O)NCC1OCCN1S(=O)(=O)c1cc(F)ccc1F (stereo not drawn)	0%	.	11%
